From PubChem
Most compounds without a hit are left out; they make up all but 6.5% or so of the library.
Vaccinia mCherry – inhibitors of vaccinia virus infection (mCherry reporter signal). Vaccinia virus mCherry reporter infection, fluorescence. Potency, µM (top dose mostly 36.5 µM), for the others: at the top dose activity change, negative = inhibition, most hits filed as inhibitors. 310,000 tested, 0.63% active. AID 720579; calls by dose curve; tested in A549 cells; also: potency is read from the fitted curve at half-maximal effect; nearly all actives have a fitted effect of over 35% in size
Lassa entry inh – blocks Lassa virus binding to or entry into cells | Lassa virus pseudotype entry inhibition, cell reporter | Potency, µM (highest dose often 37.9 µM), without a hit: top-dose activity change, negative = inhibition, usual class: inhibitors | 300,000 tested, 1.2% active | AID 540256; calls by dose curve; tested in HEK293 cells; also: potency is read from the fitted curve at half-maximal effect; nearly all actives have a fitted effect of over 50% in size
MARV entry inh – inhibitors of Marburg virus binding or cell entry. Marburg virus pseudotyped entry inhibition, cell reporter. Potency, µM (highest dose often 37.8 µM), inactives show top-dose activity change, negative = inhibition, usual class: inhibitors. AID 540276. 300,000 tested, 1.8% active; calls by dose curve; tested in HEK293 cells; also: potency is read from the fitted curve at half-maximal effect
HCMV antiviral – blocks human cytomegalovirus replication; HFF cells, HCMV-luciferase reporter, 72 h; hits give low values; activity change, negative = inhibition, % at 57.5 µM; 410,000 tested, 4.5% active; AID 1259415; in the data active = activity change below about -60%; inconclusive = no clear call, values can overlap the other calls; inactive = above about -39%
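Compounds were evaluated in HFFs infected with an HCMV luciferase reporter virus (MOI 1 PFU/cell). Luciferase in lysates collected 72 h post infection served as the replication measure.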
Vaccinia Venus – inhibitors of vaccinia virus (Venus reporter). 330,000 tested, 0.46% active. Potency, µM (titrated, usually from 36.5 µM), without a hit: at the top dose activity change, negative = inhibition, most hits filed as inhibitors. AID 720580. Vaccinia virus Venus reporter expression, fluorescence; calls by dose curve; tested in A549 cells; also: potency is read from the fitted curve at half-maximal effect; nearly all actives have a fitted effect of over 30% in size
FMDV inh – blocks foot and mouth disease virus | FMDV antiviral cell-based qHTS | Potency, µM (top dose mostly 57.9 µM), inactives show at the top dose activity change, negative = inhibition, hits mostly inhibitors | 410,000 tested, 1.2% active; calls by dose curve; tested in HEK293T cells; also: read-out not given here; potency is read from the fitted curve at half-maximal effect; nearly all actives have a fitted effect of over 45% in size
An asterisk follows results filed as active; i = inactive; ? = inconclusive; . = not tested or not shown; + = active, no number; ! = not confirmed by another sample; [ ] = dose if it differs, or a comment. % is scaled to controls: 0 for no effect and ±100 for the full control effect.

SMILES	Vaccinia mCherry	Lassa entry inh	MARV entry inh	HCMV antiviral	Vaccinia Venus	FMDV inh
O=C(N/N=C/c1cccc(F)c1)c1csc2c1CCCC2	.	?	?	40	-19%	6%
O=C(N/N=C/c1cccnc1)C12CC3CC(CC(C3)C1)C2	i	16%[46.1 µM]	?	56	-14%	-13%
Cc1cc(/C=C/c2c(C)cnc3ccccc23)ccc1N(C)C	-21%	.	.	.	-20%	.
C1CCC(NC2=NCCO2)CC1	-29%	.	.	-33	?	0%
O=C(c1ccc(F)c(F)c1)N1CCOc2ccc(CN3CCN(Cc4ccccn4)CC3)cc2C1	-4%	.	.	.	-12%	-3%
O=C(CN(CC(=O)Nc1ccc(Br)cc1)CC(=O)Nc1ccc(Br)cc1)Nc1ccc(Br)cc1	.	.	.	-17	.	.
COc1ccc2cc3cc(C(=O)N4CCN(Cc5ccc6c(c5)OCO6)CC4)oc3nc2c1	-5%	?	?	-39	?	22µM*
C[C@@H]1CN(Cc2ccc3c(c2)CN(Cc2cn[nH]c2-c2ccccc2)CCO3)C[C@H](C)O1	-14%	.	.	.	-5%	-8%
CS(=O)(=O)N(Cc1ccccc1)c1ccccc1C(=O)Nc1ccccc1C(=O)NCc1ccco1	.	-2%	4.1µM*	-3	.	-23%
O=C(NCC1COc2ccccc2O1)c1cccc(S(=O)(=O)N2CCN(c3ccccc3)CC2)c1 (stereo not given)	-24%	-20%	?	-76*	-25%	-22%
O=C(Cn1c(=O)oc2cc(S(=O)(=O)N3CCCC3)ccc21)NCc1ccc(F)cc1	-19%	-4%[46.1 µM]	19%[46.1 µM]	-70*!	-17%	0%
Cc1cc(C)n2nc(C(=O)N/N=C/c3c4ccccc4cc4ccccc34)nc2n1	-26%	?	?	-76*	-8%	?
COc1cc(C2c3cc4c(cc3CC3COC(=O)C32)OCO4)cc(OC)c1O (stereo not given)	-24%	?	?	-90*	?	-12%
COc1ccccc1NC(=O)C1CCC(CNS(=O)(=O)c2ccc3c(c2)CC(C)N3C(C)=O)CC1 (stereo not given)	-28%	?	.	-31	-26%	32µM*
CC(C)NC(=O)c1ccc(-n2c(=S)[nH]c3ccccc3c2=O)cc1	.	.	.	-84*	.	.
Cn1c(=O)n(C)c2cc(N3CCCCC3)c(NC(=O)c3ccc(Cl)cc3)cc21	-5%	-17%[46.1 µM]	1%[46.1 µM]	4	-10%	-8%
COc1ccc(-c2nc3cnc(Nc4ccccn4)cc3n2C)cc1OC	.	.	.	-10	.	.
CCc1nc2ccccc2c(C(=O)OCC(=O)Nc2ccc(S(=O)(=O)N3CCOCC3)cc2)c1C	?	?	?	-32	?	?
O=C(Nc1ccc(N2CCN(C(=O)c3ccc(Cl)cc3)CC2)cc1)c1ccc2c(c1)OCCO2	?	?	?	-92*	?	11µM*
CCC(C(=O)NCCCN1CC(C)CC(C)C1)n1nc(C)c2sc3ccccc3c2c1=O (stereo not given)	.	.	.	-73*	.	0%
COc1ccc(Nc2cc3c(cn2)cc(-c2cnn(C)c2)n3Cc2ccccc2)cc1OC	.	.	.	-8	.	.
CN(C)CC(=O)c1c(N)n(Cc2ccccc2)c(=O)n(C)c1=O	-8%	-2%	11%[46.1 µM]	67	-12%	-18%
CCCCN1CC(COCc2ccccc2)Oc2cccc(NCc3cc(OC)c(OC)c(OC)c3)c2S1(=O)=O (stereo not given)	.	.	.	-15	.	.
CCCN1CCN(CCCNC(=O)c2cc3c(=O)[nH]c4ccc(C)cc4c3s2)CC1	?	-19%	?	-101*	-29%	-19%
CN(C)C(=O)c1ccc(-c2cc3cnc(Nc4ccccc4Cl)cc3[nH]2)cc1	.	.	.	-27	.	.
SMILES	Vaccinia mCherry	Lassa entry inh	MARV entry inh	HCMV antiviral	Vaccinia Venus	FMDV inh
CC/C=C/CC(=O)N[C@@H](c1ccccc1)[C@@H](O)C(=O)O[C@H]1C[C@@]2(O)[C@@H](OC(=O)c3ccccc3)C3[C@](C)(C(=O)[C@H](OC(C)=O)C(=C1C)C2(C)C)[C@@H](O)C[C@H]1OC[C@@]31OC(C)=O (stereo not given in full)	-9%	.	.	-91*	?	0%
Cc1ccc(NC(=O)C2CCN(S(=O)(=O)c3ccc4c(c3)CCCC(=O)N4)CC2)c(Br)c1	-8%	?	10%[46.1 µM]	+!	-19%	-18%
COc1ccc(NC(=O)C2CCCN(S(=O)(=O)c3ccc4c(c3)CCCC(=O)N4)C2)cc1OC (stereo not given)	-11%	?	.	-10	-9%	?
Cc1nc2cnc(Oc3cccc(Cl)c3)nc2n(Cc2ccc(F)cc2)c1=O	.	.	.	.	.	-28%
CCOc1ccc(C2CC(=O)c3c([nH]c(C(=O)OCCOc4ccccc4)c3C)C2)cc1 (stereo not given)	-17%	?	-1%[46.1 µM]	-106*	?	-23%
CCCCOc1cc(C[C@@H]2CNC(=O)N2)ccc1OC	.	.	9%	.	.	-12%
Cc1ccc(O)cc1	-8%	.	.	.	-10%	9%
CC1(C)C2CC=C(/C=N/NC(=S)Nc3cccnc3)C1C2 (stereo not given)	i	-7%	17%	8	-10%	-17%
OCCN1CN(c2ccccc2)C(=S)N(c2ccccc2)C1	.	.	.	38	.	.
CCOc1ccc(NC(=O)CNC(=O)c2nn(-c3ccc(OC)cc3)c(=O)c3ccccc23)cc1	-5%	.	-21%[46.1 µM]	-65*	-13%	-19%
O=C(CCl)N1CCN(S(=O)(=O)Cc2ccccc2)CC1	.	.	.	-76*	.	28µM*
CNC(=O)Nc1ccc2snnc2c1	i	.	.	8	-9%	0%
NC(=O)CC(NC(=O)c1ccccc1)c1ccc(N2CCCCCC2)c([N+](=O)[O-])c1 (stereo not given)	-10%	.	.	-22	-17%	-9%
C/C(=N\NC(=O)c1ccccc1-n1cccc1)c1ccccn1	?	.	.	-99*	?	?
COc1ccccc1CCNC(=O)Cc1c(C)c2cc3c(C)coc3cc2oc1=O	-10%	-9%[46.1 µM]	-4%[46.1 µM]	-21	-5%	3%
O=C(CSc1nc2ccccc2c(=O)n1Cc1ccco1)c1ccccc1	-3%	?	-7%	-69*	-13%	-18%
CCOC(=O)N1CCc2c(sc(NC(=O)c3ccc(S(=O)(=O)N4CCCC4)cc3)c2C#N)C1	-29%	.	.	-3	?	18µM*
O=C1C2=C(C(=O)c3ccccc31)[C@H]1O[C@](c3ccsc3)(Cc3c1ccc1ccccc31)O2	.	.	15%[14.2 µM]	.	.	.
CC12C(=O)N(c3ccc(C(=O)N4CCOCC4)cc3)C(=O)C1C1c3ccccc3C2c2ccccc21 (stereo not given)	.	12%	20%	-101*	.	.
C=C(c1ccc(O)cc1)c1ccc(O)cc1	.	1µM*	6%	-15	-29%	?
Cc1sc2ncnc(Nc3ccc(N4CCOCC4)cc3)c2c1-c1ccccc1	-26%	.	-3%	?	?	-12%
O=c1oc2ccccc2c(Cl)c1CN1CCCCC1	.	.	.	-64*	.	?
NC(=O)C1CCN(C(=O)c2cc(-c3ccc(Cl)cc3)nc3ccccc23)CC1	-7%	-16%	-5%	30	-3%	12%
CCCCC(=O)NC(=S)Nc1nnn(CCC)n1	?	-5%	9%[46.1 µM]	-98*	?	14%
Cn1ccc2c(/C=C/c3ccc(F)cc3)cc3c(c21)C1CCC3C1 (stereo not given)	i	.	.	-67*	1%	-11%
